Test results: PubChem BioAssay AID1159580 (chemical genetic matrix, 2015)
The campaign covered roughly 5,500 compounds. About 2,000 (36%) were called active. Not shown: some 18% with an inconclusive outcome. Cut-off read from the data, not from the text of the source: active = normalized growth mostly below about 0.91 (no sharp cut-off); inconclusive = no clear call, values can overlap the other calls; inactive = mostly above about 0.92. The list shows a part of the results.

Assay: chemical genetic growth profiling, strain panel (AID 1159580);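 note: tested at 20 µM; growth read once vehicle control cultures reached saturation at 30 °C; 1 = growth at the plate median or of vehicle wells; lower values mean less growth of the strain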
Settings: growth OD

Measured: normalized growth

CC(C)[C@@H]1CC[C@@H](C)C[C@H]1O
inactive: S. cerevisiae deletion strains, locus YJR066W, strain TOR1, hits give low values 0.942 | S. cerevisiae deletion strains, locus YJR075W, strain HOC1, hits give low values 1.01 | S. cerevisiae deletion strains, locus YKL009W, strain mrt4, hits give low values 1 | S. cerevisiae deletion strains, locus YKL068W, hits give low values 1.01 | S. cerevisiae deletion strains, locus YKL085W, strain MDH1 (second series), hits give low values 1.01 | S. cerevisiae deletion strains, locus YKL085W, strain MDH1, hits give low values 1.01 | S. cerevisiae deletion strains, locus YKL160W, strain elf1, hits give low values 0.986 | S. cerevisiae deletion strains, locus YKL190W, strain CNB1, hits give low values 1.01 | S. cerevisiae deletion strains, locus YKR001C, strain vps1, hits give low values 1 | S. cerevisiae deletion strains, locus YKR026C, strain gcn3, hits give low values 0.987 | S. cerevisiae deletion strains, locus YKR091W, strain srl3, hits give low values 0.974 | S. cerevisiae deletion strains, locus YLL001W, strain dnm1, hits give low values 0.997 | S. cerevisiae deletion strains, locus YLL026W, hits give low values 1 | S. cerevisiae deletion strains, locus YLL041C, strain sdh2, hits give low values 0.978 | S. cerevisiae deletion strains, locus YLR027C, strain aat2, hits give low values 0.997 | S. cerevisiae deletion strains, locus YLR039C, strain RIC1, hits give low values 1 | S. cerevisiae deletion strains, locus YLR058C, strain SHM2, hits give low values 1 | S. cerevisiae deletion strains, locus YLR102C, strain apc9, hits give low values 1.02 | S. cerevisiae deletion strains, locus YLR113W, strain HOG1, hits give low values 0.973 | S. cerevisiae deletion strains, locus YLR221C, strain rsa3, hits give low values 0.999 | S. cerevisiae deletion strains, locus YLR258W, strain gsy2, hits give low values 0.99 | S. cerevisiae deletion strains, locus YLR262C, strain YPT6 (second series), hits give low values 0.935 | S. cerevisiae deletion strains, locus YLR262C, strain YPT6, hits give low values 1.01 | S. cerevisiae deletion strains, locus YLR268W, strain sec22, hits give low values 1.01 | S. cerevisiae deletion strains, locus YLR320W, strain mms22, hits give low values 0.991 | S. cerevisiae deletion strains, locus YLR330W, strain CHS5, hits give low values 1.01 | S. cerevisiae deletion strains, locus YLR342W, strain FKS1 (second series), hits give low values 1.02 | S. cerevisiae deletion strains, locus YLR342W, strain FKS1, hits give low values 0.986 | S. cerevisiae deletion strains, locus YLR357W, strain rsc2, hits give low values 0.953 | S. cerevisiae deletion strains, locus YLR370C, strain arc18, hits give low values 0.985 | S. cerevisiae deletion strains, locus YLR371W, strain rom2, hits give low values 1.01 | S. cerevisiae deletion strains, locus YLR384C, strain iki3, hits give low values 0.999 | S. cerevisiae deletion strains, locus YLR418C, strain cdc73, hits give low values 1.05 | S. cerevisiae deletion strains, locus YML016C, strain PPZ1, hits give low values 1.01 | S. cerevisiae deletion strains, locus YML032C, strain rad52, hits give low values 1 | S. cerevisiae deletion strains, locus YML120C, strain ndi1, hits give low values 0.989 | S. cerevisiae deletion strains, locus YML124C, strain tub3, hits give low values 1.02 | S. cerevisiae deletion strains, locus YMR058W, strain fet3, hits give low values 0.97 | S. cerevisiae deletion strains, locus YMR078C, strain ctf18, hits give low values 1.02 | S. cerevisiae deletion strains, locus YMR125W, strain sto1, hits give low values 0.969 | S. cerevisiae deletion strains, locus YMR129W, hits give low values 0.984 | S. cerevisiae deletion strains, locus YMR205C, strain PFK2, hits give low values 1.01 | S. cerevisiae deletion strains, locus YMR223W, strain ubp8, hits give low values 1.03 | S. cerevisiae deletion strains, locus YMR231W, strain pep5, hits give low values 1 | S. cerevisiae deletion strains, locus YMR307W, strain GAS1, hits give low values 0.985 | S. cerevisiae deletion strains, locus YNL067W, strain RPL9B, hits give low values 0.976 | S. cerevisiae deletion strains, locus YNL071W, strain lat1, hits give low values 0.979 | S. cerevisiae deletion strains, locus YNL128W, strain TEP1, hits give low values 1.02 | S. cerevisiae deletion strains, locus YNL153C, strain GIM3, hits give low values 0.95 | S. cerevisiae deletion strains, locus YNL183C, strain NPR1, hits give low values 0.943 | S. cerevisiae deletion strains, locus YNL209W, strain ssb2, hits give low values 0.985 | S. cerevisiae deletion strains, locus YNL233W, strain BNI4, hits give low values 0.988 | S. cerevisiae deletion strains, locus YNL248C, strain rpa49, hits give low values 0.987 | S. cerevisiae deletion strains, locus YNL250W, strain rad50, hits give low values 1.02 | S. cerevisiae deletion strains, locus YNL271C, strain bni1, hits give low values 1.02 | S. cerevisiae deletion strains, locus YNL298W, strain CLA4, hits give low values 1.02 | S. cerevisiae deletion strains, locus YNL307C, strain MCK1, hits give low values 1.02 | S. cerevisiae deletion strains, locus YNL322C, strain KRE1 (second series), hits give low values 0.993 | S. cerevisiae deletion strains, locus YNR049C, strain mso1, hits give low values 0.99 | S. cerevisiae deletion strains, locus YNR052C, strain pop2, hits give low values 1.02 | S. cerevisiae deletion strains, locus YOL006C, strain TOP1, hits give low values 0.977 | S. cerevisiae deletion strains, locus YOL012C, strain htz1 1.02 | S. cerevisiae deletion strains, locus YOL147C, strain pex11, hits give low values 1.02 | S. cerevisiae deletion strains, locus YOR001W, strain rrp6, hits give low values 0.993 | S. cerevisiae deletion strains, locus YOR061W, strain CKA2, hits give low values 1.01 | S. cerevisiae deletion strains, locus YOR069W, strain VPS5, hits give low values 1.02 | S. cerevisiae deletion strains, locus YOR070C, strain gyp1, hits give low values 1 | S. cerevisiae deletion strains, locus YOR080W, strain dia2, hits give low values 0.99 | S. cerevisiae deletion strains, locus YOR083W, strain WHI5, hits give low values 0.996 | S. cerevisiae deletion strains, locus YOR106W, strain vam3, hits give low values 0.979 | S. cerevisiae deletion strains, locus YOR136W, strain idh2, hits give low values 1.01 | S. cerevisiae deletion strains, locus YOR144C, strain elg1, hits give low values 1.02 | S. cerevisiae deletion strains, locus YOR184W, strain ser1, hits give low values 1 | S. cerevisiae deletion strains, locus YOR231W, strain MKK1, hits give low values 0.997 | S. cerevisiae deletion strains, locus YOR265W, strain rbl2, hits give low values 0.988 | S. cerevisiae deletion strains, locus YOR270C, strain vph1, hits give low values 0.931 | S. cerevisiae deletion strains, locus YOR290C, strain snf2, hits give low values 0.967 | S. cerevisiae deletion strains, locus YOR316C, strain cot1, hits give low values 1.03 | S. cerevisiae deletion strains, locus YPL051W, strain arl3, hits give low values 1.02 | S. cerevisiae deletion strains, locus YPL078C, strain atp4, hits give low values 0.976 | S. cerevisiae deletion strains, locus YPL106C, strain sse1, hits give low values 1 | S. cerevisiae deletion strains, locus YPL240C, strain hsp82, hits give low values 1 | S. cerevisiae deletion strains, locus YPL241C, strain CIN2, hits give low values 1.01 | S. cerevisiae deletion strains, locus YPL256C, strain CLN2, hits give low values 0.985 | S. cerevisiae deletion strains, locus YPR119W, strain clb2, hits give low values 1.01 | S. cerevisiae deletion strains, locus YPR141C, strain kar3, hits give low values 1.02 | S. cerevisiae deletion strains, locus YPR163C, strain tif3, hits give low values 1.02 | S. cerevisiae deletion strains, locus YPR167C, strain met16, hits give low values 1.02 | S. cerevisiae deletion strains, strain wtn01, hits give low values 1.03 | S. cerevisiae strains, strain wild type, hits give low values 1.01
